Experimental data published in ChEMBL document CHEMBL1157539, “Thousands of chemical starting points for antimalarial lead identification” (Nature, 2010).

What was measured:
Type in all cases: functional
Plasmodium falciparum [1] = assay: GSK_TCMDC: Inhibition of Plasmodium falciparum 3D7 in whole red blood cells, using parasite LDH activity as an index of growth. Test compounds present at 2uM
Plasmodium falciparum [2] = assay: GSK_TCMDC: Inhibition of Plasmodium falciparum Dd2 in whole red blood cells, using parasite LDH activity as an index of growth. Test compounds present at 2uM
HepG2 = assay: GSK_TCMDC: Percent inhibition of human HepG2 cell line. Test compounds present at 10uM.

## Cl.O=C1c2ccccc2CN1CCCN1CCC(Oc2ccc(F)cc2)CC1
Plasmodium falciparum [1]
  Inhibition: 97%
Plasmodium falciparum [2]
  Inhibition: 1%
HepG2
  Inhibition: 14%

## CCc1c(CCNCCCCCCNCc2ccc3c(c2CC)OCO3)ccc(OC)c1OC.Cl
Plasmodium falciparum [1]
  Inhibition: 100%
Plasmodium falciparum [2]
  Inhibition: 19%
HepG2
  Inhibition: 38%

## CCc1ccc(CN2CCC(C(=O)Nc3ccc(-c4nc5ccccc5[nH]4)cc3)CC2)o1
Plasmodium falciparum [1]
  Inhibition: 99%
Plasmodium falciparum [2]
  Inhibition: 94%
HepG2
  Inhibition: 29%
